± gives the standard deviation of the averaged measurements.
Key:
DLD1 [1] = test: cell viability (CellTiter-Glo) relative to plate median (fraction of plate median); higher = more viable cells; settings: 5 µM; treatment time 24 h; reporter: 7TFP
How it was run: (§1)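 Per-well firefly luciferase or CellTiterGlo luminescence, normalised to the plate median, is what is reported. It was measured in colorectal cancer cells with stable lentiviral TCF/Wnt firefly luciferase reporters after a 24 h treatment with library compounds at a final 5 µM. The mean of two independent replicates is given.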

HCT116 = test: as above; settings: 5 µM; treatment time 24 h; reporter: TCF4/Wnt
How it was run: as §1

SW480 [2] = test: as above; settings: 5 µM; treatment time 24 h; reporter: 7TFP
How it was run: as §1

DLD1 [3] = test: TCF/Wnt firefly luciferase reporter signal relative to plate median (fraction of plate median); higher = higher Wnt reporter signal; settings: 5 µM; treatment time 24 h; reporter: 7TFP
How it was run: as §1

SW480 [4] = test: as above; settings: 5 µM; treatment time 24 h; reporter: 7TFP
How it was run: as §1

Compound | cell viability (DLD1 [1]) | cell viability (HCT116) | cell viability (SW480 [2]) | TCF/Wnt firefly luciferase reporter signal (DLD1 [3]) | TCF/Wnt firefly luciferase reporter signal (SW480 [4])
CC(=O)[C@H]1CC[C@H]2[C@@H]3CC=C4C[C@@H](O)CC[C@]4(C)[C@H]3CC[C@]12C | 1.07 ± 0.028 | 0.941 ± 0.023 | 0.956 ± 0.028 | 1.1 ± 0.05 | 1.19 ± 0.014
COc1ccc2cc([C@H](C)CO)ccc2c1 | 0.939 ± 0.0028 | 0.862 ± 0.17 | 0.9375 ± 0.0021 | 1.11 ± 0.035 | 1.04 ± 0.05
CCCCCCCCNC(C)C(O)c1ccc(SC(C)C)cc1 (stereo not given) | 0.978 ± 0.021 | 1.05 ± 0.042 | 1.02 ± 0.03 | 1.08 ± 0.099 | 1.09 ± 0.085
CCC(Cc1c(I)cc(I)c(N)c1I)C(=O)O (stereo not given) | 1.08 ± 0.057 | 1.05 ± 0.035 | 1.07 ± 0.028 | 1.035 ± 0.0071 | 1.04 ± 0.035
C=CCc1ccc(OC(=O)c2ccccc2)c(OC)c1 | 1.02 ± 0.14 | 1.07 ± 0.05 | 1.02 ± 0.063 | 1.22 ± 0.014 | 1 ± 0.14
O=c1c(O)c(-c2ccc(O)cc2)oc2ccccc12 | 0.975 ± 0.05 | 1.16 ± 0.05 | 1.01 ± 0.034 | 1.05 ± 0.028 | 0.957 ± 0.047
C/C=C/CCC(=O)c1cc(C)c(O)cc1O [Sohirnone A] | 1.04 ± 0.09 | 1.06 ± 0.1 | 0.9585 ± 0.0078 | 1.02 ± 0.082 | 0.969 ± 0.044
NC(=O)N1c2ccccc2C=Cc2ccccc21 | 0.931 ± 0.098 | 1.01 ± 0.029 | 1.004 ± 0.0092 | 1.05 ± 0.042 | 0.937 ± 0.17
COc1ccccc1OCC(O)CN1CCN(CC(=O)Nc2c(C)cccc2C)CC1 (stereo not given) | 0.977 ± 0.018 | 0.927 ± 0.018 | 0.944 ± 0.013 | 1.04 ± 0.028 | 0.881 ± 0.0092
Cc1ccsc1/C=C/C1=NCCCN1C | 0.843 ± 0.058 | 0.864 ± 0.044 | 0.9765 ± 0.00071 | 1.04 ± 0.021 | 1 ± 0.083
O=C(O)CN1C(=O)c2cccc3cccc(c23)C1=O | 0.996 ± 0.034 | 0.967 ± 0.017 | 1.005 ± 0.0071 | 0.964 ± 0.12 | 1.09 ± 0.042
Nc1ccc(S(=O)(=O)Nc2ccc(Cl)nn2)cc1 | 1.06 ± 0.096 | 1.03 ± 0.035 | 1.08 ± 0.05 | 0.954 ± 0.028 | 1.09 ± 0.042
CCCNC(=O)NS(=O)(=O)c1ccc(Cl)cc1 | 1.03 ± 0.11 | 0.991 ± 0.042 | 1.07 ± 0.2 | 0.968 ± 0.013 | 0.945 ± 0.016
CCCC(=O)Nc1ccc(OCC(O)CNC(C)C)c(C(C)=O)c1 (stereo not given) | 0.942 ± 0.11 | 0.966 ± 0.019 | 0.876 ± 0.1 | 0.957 ± 0.12 | 1.01 ± 0.035
CNc1ccccc1C(=O)N1CCc2c([nH]c3ccccc23)C1=O | 1.03 ± 0.043 | 0.996 ± 0.1 | 0.994 ± 0.0085 | 1.14 | 1.09 ± 0.14
C1CCN2C[C@@H]3C[C@H](CN4CCCC[C@@H]34)[C@H]2C1 | 0.938 ± 0.076 | 0.9855 ± 0.0064 | 0.93 ± 0.035 | 0.883 ± 0.072 | 0.979 ± 0.03
O=C1OCCN1/N=C/c1ccc([N+](=O)[O-])o1 | 0.984 ± 0.023 | 1.05 ± 0.028 | 0.999 ± 0.0014 | 1.1 ± 0.078 | 1.05 ± 0.078
O=C1C=C(O)C(=O)c2ccccc21 | 1.025 ± 0.0071 | 1.06 ± 0.035 | 1.02 ± 0.047 | 0.947 ± 0.09 | 0.985 ± 0.11
CC(=O)O[C@H]1CC[C@]2(C)[C@H]3CC=C4[C@@H]5CC(C)(C)CC[C@]5(C)CC[C@@]4(C)[C@]3(C)CC[C@H]2C1(C)C [beta-AMYRIN ACETATE] | 0.982 ± 0.054 | 0.965 ± 0.025 | 1.03 ± 0.021 | 1.145 ± 0.0071 | 1.07 ± 0.014
CC1=CCCC(C)=CCC(C)(C)C=CC1 [HUMULENE (alpha)] | 0.978 ± 0.013 | 1.01 ± 0.027 | 0.965 ± 0.021 | 1.04 | 1.15 ± 0.13
CCCCC(CC)CN=C(N)N=C(N)NCCCCCCNC(N)=NC(N)=NCC(CC)CCCC (stereo not given) | 0.971 ± 0.0057 | 0.924 ± 0.045 | 1.02 ± 0.014 | 1.14 ± 0.028 | 1.1 ± 0.085
C=CCCCCCCCCCCCC(O)CC(O)COC(C)=O (stereo not given) | 0.995 ± 0.0071 | 0.9555 ± 0.0064 | 1.005 ± 0.0071 | 0.866 ± 0.1 | 0.962 ± 0.021
CC(=O)N(O)CCCCCNC(=O)CCC(=O)N(O)CCCCCNC(=O)CCC(=O)N(O)CCCCCN | 0.987 ± 0.015 | 0.95 ± 0.032 | 0.89 ± 0.073 | 0.869 ± 0.067 | 1.06 ± 0.021
C/C=C(/C(=C/C)c1ccc(O)cc1)c1ccc(O)cc1 | 0.987 ± 0.018 | 0.997 ± 0.061 | 1 ± 0.015 | 1.07 ± 0.15 | 1.09 ± 0.071
COc1cccc(O)c1O | 0.938 ± 0.059 | 0.905 ± 0.11 | 0.942 ± 0.0028 | 0.96 ± 0.099 | 0.978 ± 0.088
O=C(O)Cc1ccccc1Nc1c(Cl)cccc1Cl | 0.955 ± 0.078 | 0.938 ± 0.037 | 0.96 ± 0.032 | 0.95 ± 0.05 | 0.848 ± 0.13
C/C=C/C/C=C/CCC(=O)[C@H]1O[C@H]1C(N)=O [Cerulenin] | 0.927 ± 0.092 | 0.951 ± 0.069 | 0.946 ± 0.018 | 1.01 ± 0.11 | 0.993 ± 0.025
COCCCOc1cc(C[C@@H](C[C@H](N)[C@@H](O)C[C@H](C(=O)NCC(C)(C)C(N)=O)C(C)C)C(C)C)ccc1OC | 0.99 ± 0.029 | 0.962 ± 0.068 | 0.974 ± 0.0057 | 0.991 ± 0.07 | 1.07 ± 0.021
CC(C)CCC[C@@H](C)[C@H]1CC[C@H]2[C@@H]3CC[C@@H]4C[C@H](O)CC[C@]4(C)[C@H]3CC[C@]12C | 1.06 ± 0.028 | 1.01 ± 0.033 | 1.02 ± 0.076 | 0.985 ± 0.036 | 1.03 ± 0.07
